Consider 68 compounds from the antibiotic and cytotoxicity screens of Wong et al. (2023).

Out of some 39,000 compounds screened, about 1,500 (3.8%) were called active. The full list was thinned out, with actives kept by preference.

The test system of the assay is HSkMC (human skeletal muscle cells). In words: cytotoxicity call (relative viability < 0.9). As to conditions: 10 µM.
For the compound `C[C@@H]1CN([C@@H](C)CO)C(=O)c2c(c3ccccc3n2C)-c2ccccc2CO[C@H]1CN(C)C(=O)[C@H](C)c1ccccc1`, the cytotoxicity call was “inactive”.

As for `C[C@@H]1CN([C@H](C)CO)C(=O)c2cc(C#Cc3ccccc3F)cnc2O[C@@H]1CN(C)C(=O)c1ccc2c(c1)OCO2`, the cytotoxicity call is “inactive”.

As for `C[C@H]1CN([C@@H](C)CO)C(=O)Cc2cc(NC(=O)Cc3cn(C)c4ccccc34)ccc2O[C@H]1CN(C)Cc1ccc(C(F)(F)F)cc1`, the cytotoxicity call was “inactive”.

For `Cc1ccc(S(=O)(=O)Nc2ccc3c(c2)C(=O)N([C@H](C)CO)C[C@@H](C)[C@H](CN(C)C(=O)Nc2ccc(F)cc2)OCCCC[C@H](C)O3)cc1`, the cytotoxicity call was “active”.

Consider `CN(C)CC(=O)N1[C@@H]2Cn3c(cccc3=O)[C@H]1[C@@H](C(=O)NCc1ccccc1)[C@@H]2CO`, for which the cytotoxicity call was “inactive”.

For `Cc1noc(C)c1NC(=O)N(C)C[C@H]1Oc2ccc(NC(=O)C3CC3)cc2CC(=O)N([C@@H](C)CO)C[C@H]1C`, the cytotoxicity call is “inactive”.

In the case of `CC1(C)OC(=O)C2(C(=O)O1)[C@@H](c1ccc(-c3ccc(-c4ccc(O)cc4)cc3)cc1)CC(=O)C[C@H]2c1ccccc1`, the cytotoxicity call is “inactive”.

Consider `O=C(Nc1cccnc1)c1nc2ncccn2n1`, for which the cytotoxicity call was “inactive”.

With `COc1ccc([C@H]2CC=CC[C@H](C)Oc3ccccc3C(=O)N(C)[C@H](Cc3ccccc3)C(=O)N2)c(OC)c1`, the cytotoxicity call is “inactive”.

Take `O=C(CN1CCOCC1)NCC[C@@H]1CC[C@H](NS(=O)(=O)c2ccc(Cl)cc2)[C@@H](CO)O1`: the cytotoxicity call is “inactive”.

As to `Cl.N=c1ccn2c(n1)OC1C(O)C(CO)OC12` (stereo not given), the cytotoxicity call is “inactive”.

For the compound `COC(=O)[C@@H](NC(=O)Cn1cc(COc2ccccc2/C=C(C)/C=C/C(=O)NO)nn1)c1ccccc1`, the cytotoxicity call is “inactive”.

With `C[C@H](CO)N1C[C@H](C)[C@H](CN(C)C(=O)Nc2cccc(Cl)c2Cl)OCc2ccccc2-c2c(n(C)c3ccccc23)C1=O`, the cytotoxicity call is “inactive”.

Consider `C[C@@H]1CCCCO[C@@H](CN(C)CC2CCCCC2)[C@H](C)CN([C@@H](C)CO)C(=O)c2cc(NC(=O)Nc3ccc(F)cc3)ccc2O1`, for which the cytotoxicity call is “inactive”.

In the case of `C[C@@H]1CN([C@@H](C)CO)C(=O)c2cccc(NS(C)(=O)=O)c2O[C@H]1CN(C)C(=O)Nc1ccc(C(F)(F)F)cc1`, the cytotoxicity call is “inactive”.

Turning to `CC(C)NC(=O)Nc1ccc2c(c1)C(=O)N([C@@H](C)CO)C[C@@H](C)[C@@H](CN(C)C(=O)Nc1ccc(C(F)(F)F)cc1)OCCCC[C@@H](C)O2`, the cytotoxicity call is “inactive”.

As to `C[C@H]1CN([C@@H](C)CO)C(=O)c2cc(NC(=O)Nc3ccc(C(F)(F)F)cc3)ccc2O[C@@H]1CN(C)Cc1ccncc1`, the cytotoxicity call was “inactive”.

For the compound `C=CCNC(=O)[C@@H]1[C@H]2C(=O)O[C@H](c3ccccc3)[C@H](c3ccccc3)N2[C@H](c2ccccc2OCCO)[C@@]12C(=O)Nc1ccc(C#Cc3ccc(OC)cc3)cc12`, the cytotoxicity call was “inactive”.

`Clc1ccc(CSC(Cn2ccnc2)c2ccc(Cl)cc2Cl)cc1.O=[N+]([O-])O` (stereo not given): the cytotoxicity call is “active”.

As for `C[C@@H](O)[C@@H](O)[C@@H](O)C/C=N/NC(=O)c1ccc(C(=O)NO)cc1`, the cytotoxicity call is “inactive”.

Turning to `C[C@@H]1CCCCO[C@H](CN(C)S(=O)(=O)c2ccc(F)cc2)[C@@H](C)CN([C@H](C)CO)C(=O)c2cc(NC(=O)Nc3ccc(C(F)(F)F)cc3)ccc2O1`, the cytotoxicity call is “inactive”.

As to `C[C@H]1CN([C@@H](C)CO)C(=O)c2cccc(NS(=O)(=O)c3cn(C)cn3)c2O[C@H]1CN(C)S(=O)(=O)c1cccs1`, the cytotoxicity call is “inactive”.

In the case of `C[C@@H]1CN([C@@H](C)CO)C(=O)c2cc(NC(=O)Nc3ccc(C(F)(F)F)cc3)ccc2O[C@@H](C)CCCCO[C@H]1CN(C)C(=O)Nc1cccc2ccccc12`, the cytotoxicity call was “inactive”.

For the compound `C[C@@H]1CN([C@H](C)CO)C(=O)CCCn2cc(nn2)CO[C@@H]1CN(C)S(=O)(=O)c1cccc(C#N)c1`, the cytotoxicity call is “inactive”.

With `CN(C)C(=O)c1cccc(-c2cccc(-c3nc(C(=O)NC4CCCCC4)cc4c3[C@@H](CCO)N([S@@](=O)C(C)(C)C)C4)c2)c1`, the cytotoxicity call was “active”.

As for `C[C@H](CO)N1C[C@H](C)[C@H](CN(C)Cc2ccc(C(=O)Nc3ccccc3N)cc2)Oc2ccc(NC(=O)Cc3cn(C)c4ccccc34)cc2CC1=O`, the cytotoxicity call is “active”.

For the compound `COc1ccc2occ(C(C)=O)c2c1`, the cytotoxicity call is “inactive”.

On to `C[C@H](CO)N1C[C@H](C)[C@H](CN(C)Cc2ccc(C(F)(F)F)cc2)OCCCC[C@H](C)Oc2ccc(NC(=O)Nc3ccc(C(F)(F)F)cc3)cc2C1=O`, for which the cytotoxicity call is “inactive”.

For the compound `Cc1ccc(S(=O)(=O)Nc2ccc3c(c2)CC(=O)N([C@@H](C)CO)C[C@@H](C)[C@@H](CN(C)Cc2ccc(Oc4ccccc4)cc2)O3)cc1`, the cytotoxicity call is “inactive”.

In the case of `COC(=O)[C@H]1c2cc3c(c(O)c2[C@@H](O[C@@H]2O[C@H](C)[C@H](OC)[C@](C)(OC)[C@@H]2OC)C[C@@]1(C)O)C(=O)c1c(O)cc2c(c1C3=O)O[C@H]1O[C@@]2(C)[C@@H](O)[C@H](N(C)C)[C@@H]1O`, the cytotoxicity call is “inactive”.

Consider `CC(C)[Si]1(C(C)C)OCc2cc(-c3ccc(-c4ccc(Cl)c(Cl)c4)o3)nc(-c3ccccc3)c21`, for which the cytotoxicity call was “inactive”.

Turning to `C[C@@H]1CCCCO[C@@H](CN(C)Cc2ccc3c(c2)OCO3)[C@@H](C)CN([C@H](C)CO)C(=O)c2cc(NS(=O)(=O)c3ccc(Cl)cc3)ccc2O1`, the cytotoxicity call was “inactive”.

Consider `Cc1ccc(S(=O)(=O)Nc2ccc3c(c2)C(=O)N([C@@H](C)CO)C[C@@H](C)[C@H](CN(C)Cc2ccc(C(F)(F)F)cc2)OCCCC[C@H](C)O3)cc1`, for which the cytotoxicity call was “inactive”.

Turning to `C[C@@H]1CN([C@H](C)CO)C(=O)Cc2cc(NC(=O)Nc3ccc(C(F)(F)F)cc3)ccc2O[C@H]1CN(C)S(=O)(=O)c1ccc(Cl)cc1`, the cytotoxicity call was “active”.

As for `C[C@@H]1CN([C@H](C)CO)C(=O)c2cccc(NC(=O)Nc3ccc(C(F)(F)F)cc3)c2O[C@@H]1CN(C)Cc1ccc(Cl)c(Cl)c1`, the cytotoxicity call was “active”.

Regarding `Cc1c(C)c2ccc(O[C@@H]3O[C@H](CO)[C@H](O)[C@H](O)[C@H]3O)cc2oc1=O`, the cytotoxicity call is “inactive”.

Take `C[C@@H]1CN([C@@H](C)CO)C(=O)c2cc(NC(=O)Nc3ccc(F)cc3)ccc2O[C@H]1CN(C)Cc1ccc(Oc2ccccc2)cc1`: the cytotoxicity call is “inactive”.

In the case of `C[C@@H]1CN([C@@H](C)CO)C(=O)c2cc(NS(=O)(=O)c3ccccc3)ccc2O[C@@H](C)CCCCO[C@@H]1CN(C)C(=O)Nc1ccc(C(F)(F)F)cc1`, the cytotoxicity call was “active”.

Turning to `C[C@@H]1CCCCO[C@@H](CN(C)Cc2ccc(Cl)c(Cl)c2)[C@H](C)CN([C@@H](C)CO)C(=O)c2cc(NC(=O)Nc3ccc4c(c3)OCO4)ccc2O1`, the cytotoxicity call is “inactive”.

Take `O=C(C[C@@H]1CC[C@H]2[C@@H](COC[C@H](O)CN2S(=O)(=O)c2ccc(Cl)cc2)O1)NCCN1CCCC1`: the cytotoxicity call is “inactive”.

As to `C[C@@H]1CCCCO[C@H](CN(C)C(=O)C2CCCCC2)[C@H](C)CN([C@H](C)CO)C(=O)c2cc(NS(=O)(=O)c3ccc(Cl)cc3)ccc2O1`, the cytotoxicity call was “inactive”.

Regarding `CCCNC(=O)N1C[C@H](O)COC[C@@H]2O[C@@H](CC(=O)NCc3ccncn3)CC[C@H]21`, the cytotoxicity call was “inactive”.

Regarding `CCCCCCCCCCCCCCCC(=O)OC[C@H](NC(=O)C(Cl)Cl)[C@H](O)c1ccc([N+](=O)[O-])cc1`, the cytotoxicity call is “inactive”.

As for `O=C(C[C@H]1CC[C@H]2[C@@H](COC[C@@H](O)CN2S(=O)(=O)c2ccc(Cl)cc2)O1)N[C@H]1CCN(Cc2ccccc2)C1`, the cytotoxicity call was “inactive”.

As to `O=C(CNc1ccc2c(c1)oc1ccccc12)c1ccc(F)cc1`, the cytotoxicity call is “inactive”.

For `COc1ccc(NC(=O)N(C)C[C@@H]2Oc3c(NC(=O)Nc4cccc5ccccc45)cccc3C(=O)N([C@@H](C)CO)C[C@@H]2C)cc1`, the cytotoxicity call is “inactive”.

As to `C[C@@H]1CN([C@H](C)CO)C(=O)c2cc(NS(=O)(=O)c3ccc(F)cc3)ccc2O[C@H]1CN(C)Cc1ccc(Cl)c(Cl)c1`, the cytotoxicity call is “active”.

Regarding `Cc1noc(C)c1NC(=O)N(C)C[C@@H]1OCCCC[C@@H](C)Oc2ccc(NS(=O)(=O)c3ccc(Cl)cc3)cc2C(=O)N([C@H](C)CO)C[C@H]1C`, the cytotoxicity call is “inactive”.

As for `C[C@@H]1CCCCO[C@@H](CN(C)Cc2ccc(C(F)(F)F)cc2)[C@@H](C)CN([C@@H](C)CO)C(=O)c2cc(NS(=O)(=O)c3ccccc3)ccc2O1`, the cytotoxicity call is “inactive”.

Consider `COc1ccc(NC(=O)Nc2ccc3c(c2)C(=O)N([C@H](C)CO)C[C@@H](C)[C@H](CN(C)S(=O)(=O)c2c(C)noc2C)OCCCC[C@@H](C)O3)cc1`, for which the cytotoxicity call is “inactive”.

On to `C[C@H](CO)N1C[C@H](C)[C@@H](CN(C)C(=O)Nc2cccc3ccccc23)OCCCC[C@H](C)Oc2ccc(NC(=O)Nc3ccc(C(F)(F)F)cc3)cc2C1=O`, for which the cytotoxicity call is “inactive”.

On to `C[C@H]1CCCCO[C@@H](CN(C)CC2CCCCC2)[C@@H](C)CN([C@@H](C)CO)C(=O)c2cc(NC(=O)Nc3ccc(F)cc3)ccc2O1`, for which the cytotoxicity call was “inactive”.

For `C/C1=C2/[N]([Co+][OH])[C@H]([C@H](CC(N)=O)[C@@]2(C)CCC(=O)NC[C@@H](C)OP(=O)(O)O[C@H]2[C@@H](O)[C@@H](n3cnc4cc(C)c(C)cc43)O[C@@H]2CO)[C@]2(C)N=C(/C(C)=C3N=C(/C=C4N=C1[C@@H](CCC(N)=O)C/4(C)C)[C@@H](CCC(N)=O)[C@]\3(C)CC(N)=O)[C@@H](CCC(N)=O)[C@]2(C)CC(N)=O`, the cytotoxicity call was “active”.

In the case of `C[C@@H]1CN([C@H](C)CO)C(=O)c2cccc(NC(=O)C3CCCCC3)c2O[C@H]1CN(C)Cc1ccc(Oc2ccccc2)cc1`, the cytotoxicity call is “inactive”.

Consider `C[C@H](CO)N1C[C@H](C)[C@H](CN(C)CC2CC2)OCCCC[C@H](C)Oc2ccc(NC(=O)Nc3ccc(C(F)(F)F)cc3)cc2C1=O`, for which the cytotoxicity call is “inactive”.

As for `C[C@@H](NC(=O)C[C@@H]1CC[C@H](NC(=O)CN2CCOCC2)[C@H](CO)O1)c1ccccc1`, the cytotoxicity call was “inactive”.

With `C[C@@H]1CN([C@H](C)CO)C(=O)Cc2cc(NS(=O)(=O)c3cccs3)ccc2O[C@@H]1CN(C)Cc1ccc(Cl)c(Cl)c1`, the cytotoxicity call was “active”.

As for `C[C@@H]1CN([C@H](C)CO)C(=O)c2cc(NS(=O)(=O)c3cn(C)cn3)ccc2O[C@H]1CN(C)Cc1ccc2c(c1)OCO2`, the cytotoxicity call was “inactive”.

Consider `COc1ccc(NC(=O)N(C)C[C@@H]2Oc3ccc(NS(=O)(=O)c4c(C)noc4C)cc3CC(=O)N([C@@H](C)CO)C[C@H]2C)cc1`, for which the cytotoxicity call was “inactive”.

As for `COc1ccc(S(=O)(=O)N(C)C[C@@H]2Oc3ccc(NC(=O)Cn4cnnn4)cc3C(=O)N([C@@H](C)CO)C[C@H]2C)cc1`, the cytotoxicity call is “inactive”.

Regarding `N[C@@H](CC(=O)O)c1cccc([N+](=O)[O-])c1`, the cytotoxicity call was “inactive”.

As for `CCCC#Cc1ccc2c(c1)O[C@@H](CN(C)Cc1ccc3c(c1)OCO3)[C@@H](C)CN([C@@H](C)CO)S2(=O)=O`, the cytotoxicity call was “inactive”.

With `Cc1noc(C)c1S(=O)(=O)Nc1ccc2c(c1)C(=O)N([C@@H](C)CO)C[C@H](C)[C@@H](CN(C)S(=O)(=O)c1cn(C)cn1)O2`, the cytotoxicity call was “inactive”.

In the case of `Cc1nnc(=O)[nH]c1NNc1ccccc1`, the cytotoxicity call is “inactive”.

With `C[C@@H]1CN([C@H](C)CO)C(=O)c2cccc(NC(=O)Nc3ccc(C(F)(F)F)cc3)c2O[C@H]1CN(C)CC1CCCCC1`, the cytotoxicity call is “active”.

On to `CC(C)C#Cc1cnc2c(c1)C(=O)N([C@@H](C)CO)C[C@@H](C)[C@@H](CN(C)S(=O)(=O)c1cn(C)cn1)O2`, for which the cytotoxicity call was “inactive”.

As to `C[C@H]1CN([C@@H](C)CO)C(=O)Cc2cc(NC(=O)Nc3ccc(C(F)(F)F)cc3)ccc2O[C@@H]1CN(C)Cc1ccc(C(=O)O)cc1`, the cytotoxicity call is “inactive”.

`C[C@@H]1CN([C@H](C)CO)C(=O)c2c(c3ccccc3n2C)-c2ccccc2CO[C@H]1CN(C)Cc1ccccc1C(F)(F)F`: the cytotoxicity call was “active”.
